We go through one compound from ChEMBL document CHEMBL1961873, “Compounds: GSK PKIS; Assays: Nanosyn kinase panel” (2012).

The target of assay [1] is Sphingosine kinase 1 (Homo sapiens) (UniProt Q9NYA1). To be noted: at 1 µM.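 Further: mean SPHK1 inhibition value reported from the GSK PKIS kinase panel screen.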
The target of assay [2] is T1, Sphingosine kinase 2 (Homo sapiens) (UniProt Q9NRA0).
T1 sequence (whole entry): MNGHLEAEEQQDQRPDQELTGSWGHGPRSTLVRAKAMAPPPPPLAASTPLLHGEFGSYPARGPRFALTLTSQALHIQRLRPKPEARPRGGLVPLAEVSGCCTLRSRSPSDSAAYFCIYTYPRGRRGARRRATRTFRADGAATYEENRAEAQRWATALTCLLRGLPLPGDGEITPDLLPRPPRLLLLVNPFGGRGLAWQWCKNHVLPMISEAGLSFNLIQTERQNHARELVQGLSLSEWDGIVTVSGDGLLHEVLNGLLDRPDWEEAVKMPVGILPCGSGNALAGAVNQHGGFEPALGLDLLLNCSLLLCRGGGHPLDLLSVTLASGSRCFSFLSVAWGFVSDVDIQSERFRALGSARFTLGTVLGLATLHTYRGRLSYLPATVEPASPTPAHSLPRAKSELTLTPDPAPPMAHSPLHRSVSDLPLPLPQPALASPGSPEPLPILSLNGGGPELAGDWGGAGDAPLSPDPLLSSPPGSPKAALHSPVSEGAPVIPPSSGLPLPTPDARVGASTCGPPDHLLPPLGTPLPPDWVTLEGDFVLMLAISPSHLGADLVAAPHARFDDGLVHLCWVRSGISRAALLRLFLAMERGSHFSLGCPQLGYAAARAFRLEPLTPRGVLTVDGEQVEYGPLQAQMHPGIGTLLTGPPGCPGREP
To be noted: at 0.1 µM.

Assay [3] has as its target T1, Sphingosine kinase 2 (Homo sapiens). Particulars: at 1 µM.
The target of assay [4] is Casein kinase II subunit alpha (Homo sapiens) (UniProt P68400). Particulars: at 0.1 µM.
For assay [5] the target is unchanged. To be noted: at 1 µM.
Assay [6] deals with T2, Inhibitor of nuclear factor kappa-B kinase subunit alpha (Homo sapiens) (UniProt O15111).
T2 sequence (whole entry): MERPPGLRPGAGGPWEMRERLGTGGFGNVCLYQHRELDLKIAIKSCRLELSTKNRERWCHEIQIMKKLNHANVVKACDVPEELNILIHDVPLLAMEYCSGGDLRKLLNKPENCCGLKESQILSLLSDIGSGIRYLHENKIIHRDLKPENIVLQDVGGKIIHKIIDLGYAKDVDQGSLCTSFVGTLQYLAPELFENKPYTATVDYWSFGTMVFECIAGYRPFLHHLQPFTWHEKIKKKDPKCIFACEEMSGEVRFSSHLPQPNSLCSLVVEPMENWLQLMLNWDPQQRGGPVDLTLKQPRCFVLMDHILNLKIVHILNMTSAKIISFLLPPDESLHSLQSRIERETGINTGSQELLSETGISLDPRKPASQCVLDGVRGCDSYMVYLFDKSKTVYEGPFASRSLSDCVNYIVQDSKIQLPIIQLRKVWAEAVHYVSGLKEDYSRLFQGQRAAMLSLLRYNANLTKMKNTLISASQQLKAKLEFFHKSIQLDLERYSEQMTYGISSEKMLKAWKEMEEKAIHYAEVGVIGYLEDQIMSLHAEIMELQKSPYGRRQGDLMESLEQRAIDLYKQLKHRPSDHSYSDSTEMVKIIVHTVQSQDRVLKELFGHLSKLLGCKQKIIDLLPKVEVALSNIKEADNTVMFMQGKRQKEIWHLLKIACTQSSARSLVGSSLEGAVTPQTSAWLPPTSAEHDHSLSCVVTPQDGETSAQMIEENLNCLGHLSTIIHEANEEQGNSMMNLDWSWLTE
To be noted: at 0.1 µM.

Assay [7] has as its target T2, Inhibitor of nuclear factor kappa-B kinase subunit alpha (Homo sapiens). To be noted: at 1 µM.
Assay [8] concerns the target T3, Inhibitor of nuclear factor kappa-B kinase subunit beta (Homo sapiens) (UniProt O14920).
T3 sequence (whole entry): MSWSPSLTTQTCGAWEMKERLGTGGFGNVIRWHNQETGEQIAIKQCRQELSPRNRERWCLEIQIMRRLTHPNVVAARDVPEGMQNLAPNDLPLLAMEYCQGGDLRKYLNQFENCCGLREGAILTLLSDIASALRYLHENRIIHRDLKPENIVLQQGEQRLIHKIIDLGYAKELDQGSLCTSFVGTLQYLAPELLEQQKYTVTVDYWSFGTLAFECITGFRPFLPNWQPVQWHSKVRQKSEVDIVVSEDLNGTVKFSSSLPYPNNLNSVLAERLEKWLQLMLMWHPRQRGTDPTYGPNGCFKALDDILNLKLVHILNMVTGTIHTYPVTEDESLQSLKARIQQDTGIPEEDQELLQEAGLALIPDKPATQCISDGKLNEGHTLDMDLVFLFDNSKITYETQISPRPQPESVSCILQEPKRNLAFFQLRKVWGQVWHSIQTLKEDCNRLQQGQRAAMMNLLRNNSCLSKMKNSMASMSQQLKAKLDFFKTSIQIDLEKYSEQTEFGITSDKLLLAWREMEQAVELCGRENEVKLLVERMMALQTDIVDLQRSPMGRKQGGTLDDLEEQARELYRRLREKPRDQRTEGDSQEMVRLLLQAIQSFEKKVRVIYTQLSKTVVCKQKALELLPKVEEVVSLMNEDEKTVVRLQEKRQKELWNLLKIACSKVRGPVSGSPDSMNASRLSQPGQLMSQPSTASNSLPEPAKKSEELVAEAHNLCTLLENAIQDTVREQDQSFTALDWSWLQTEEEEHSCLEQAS
To be noted: at 0.1 µM.

Assay [9] has as its target T3, Inhibitor of nuclear factor kappa-B kinase subunit beta (Homo sapiens). To be noted: at 1 µM.
In assay [10] the target is T4, Inhibitor of nuclear factor kappa-B kinase subunit epsilon (Homo sapiens) (UniProt Q14164).
T4 sequence (whole entry): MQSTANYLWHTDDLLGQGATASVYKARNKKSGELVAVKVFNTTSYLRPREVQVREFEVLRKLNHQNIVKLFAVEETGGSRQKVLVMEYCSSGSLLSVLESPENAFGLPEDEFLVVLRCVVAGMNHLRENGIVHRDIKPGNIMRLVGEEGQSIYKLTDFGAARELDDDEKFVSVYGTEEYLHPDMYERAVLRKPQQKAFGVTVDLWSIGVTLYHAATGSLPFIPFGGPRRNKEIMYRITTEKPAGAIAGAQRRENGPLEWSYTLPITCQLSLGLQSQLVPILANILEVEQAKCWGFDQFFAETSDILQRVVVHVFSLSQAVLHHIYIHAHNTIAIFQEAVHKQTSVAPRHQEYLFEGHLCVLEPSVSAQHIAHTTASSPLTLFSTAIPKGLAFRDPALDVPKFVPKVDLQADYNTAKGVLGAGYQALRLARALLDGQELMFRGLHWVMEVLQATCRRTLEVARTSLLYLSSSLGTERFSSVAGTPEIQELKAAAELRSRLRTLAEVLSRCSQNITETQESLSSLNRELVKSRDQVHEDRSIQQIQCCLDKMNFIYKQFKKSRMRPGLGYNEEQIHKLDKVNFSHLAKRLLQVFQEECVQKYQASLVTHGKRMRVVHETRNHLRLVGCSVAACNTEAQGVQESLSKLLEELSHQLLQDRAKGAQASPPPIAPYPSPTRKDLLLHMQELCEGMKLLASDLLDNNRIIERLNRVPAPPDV
To be noted: at 0.1 µM.

Assay [11] addresses T4, Inhibitor of nuclear factor kappa-B kinase subunit epsilon (Homo sapiens). To be noted: at 1 µM.
Assay [12] concerns the target T5, Serine/threonine-protein kinase Nek1 (Homo sapiens) (UniProt Q96PY6).
T5 sequence (whole entry): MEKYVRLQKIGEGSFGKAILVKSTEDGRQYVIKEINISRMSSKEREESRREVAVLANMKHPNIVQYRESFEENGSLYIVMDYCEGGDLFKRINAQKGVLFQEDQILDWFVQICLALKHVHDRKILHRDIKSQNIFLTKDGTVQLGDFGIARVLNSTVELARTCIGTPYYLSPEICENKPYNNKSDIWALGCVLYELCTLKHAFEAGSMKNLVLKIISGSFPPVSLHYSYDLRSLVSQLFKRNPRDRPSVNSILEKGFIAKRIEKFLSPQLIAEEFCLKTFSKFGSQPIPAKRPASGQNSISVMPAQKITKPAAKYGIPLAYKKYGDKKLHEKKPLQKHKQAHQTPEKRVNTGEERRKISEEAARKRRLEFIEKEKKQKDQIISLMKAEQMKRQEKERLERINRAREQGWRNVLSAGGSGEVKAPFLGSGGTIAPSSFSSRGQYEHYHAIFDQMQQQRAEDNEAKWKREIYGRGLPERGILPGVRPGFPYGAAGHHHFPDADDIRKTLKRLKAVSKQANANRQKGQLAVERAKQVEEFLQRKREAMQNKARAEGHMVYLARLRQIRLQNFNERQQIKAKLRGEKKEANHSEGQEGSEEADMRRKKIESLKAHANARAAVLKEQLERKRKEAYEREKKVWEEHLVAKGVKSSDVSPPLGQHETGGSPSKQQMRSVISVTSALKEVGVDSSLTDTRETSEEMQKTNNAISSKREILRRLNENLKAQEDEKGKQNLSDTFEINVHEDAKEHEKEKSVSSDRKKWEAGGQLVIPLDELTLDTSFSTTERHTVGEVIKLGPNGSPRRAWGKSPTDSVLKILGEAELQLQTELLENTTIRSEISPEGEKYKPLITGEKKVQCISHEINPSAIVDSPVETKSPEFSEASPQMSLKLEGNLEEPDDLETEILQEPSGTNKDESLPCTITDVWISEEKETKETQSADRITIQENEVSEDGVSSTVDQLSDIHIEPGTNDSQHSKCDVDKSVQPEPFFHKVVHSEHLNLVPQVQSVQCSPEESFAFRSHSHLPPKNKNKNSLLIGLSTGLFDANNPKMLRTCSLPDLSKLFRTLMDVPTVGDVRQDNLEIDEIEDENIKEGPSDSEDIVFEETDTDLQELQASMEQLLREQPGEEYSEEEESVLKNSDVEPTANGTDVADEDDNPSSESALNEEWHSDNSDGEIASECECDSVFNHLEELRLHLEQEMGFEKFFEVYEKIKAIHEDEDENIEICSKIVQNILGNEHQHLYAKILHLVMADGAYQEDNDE
To be noted: at 0.1 µM.

The target of assay [13] is T5, Serine/threonine-protein kinase Nek1 (Homo sapiens). Particulars: at 1 µM.
Assay [14] has as its target T6, Serine/threonine-protein kinase Nek2 (Homo sapiens) (UniProt P51955).
T6 sequence (whole entry): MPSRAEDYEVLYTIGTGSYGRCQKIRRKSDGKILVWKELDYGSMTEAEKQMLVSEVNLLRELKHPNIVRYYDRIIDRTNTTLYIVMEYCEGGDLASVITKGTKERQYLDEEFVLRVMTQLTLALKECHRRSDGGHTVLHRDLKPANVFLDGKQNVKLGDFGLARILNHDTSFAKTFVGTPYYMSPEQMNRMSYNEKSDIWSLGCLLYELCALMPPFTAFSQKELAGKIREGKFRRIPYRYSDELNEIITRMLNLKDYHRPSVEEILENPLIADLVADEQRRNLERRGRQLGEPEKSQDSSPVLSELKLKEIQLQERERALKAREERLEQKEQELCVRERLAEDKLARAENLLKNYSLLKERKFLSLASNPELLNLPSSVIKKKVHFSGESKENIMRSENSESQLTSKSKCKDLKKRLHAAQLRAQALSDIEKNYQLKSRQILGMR
To be noted: at 0.1 µM.

Assay [15] concerns the target T6, Serine/threonine-protein kinase Nek2 (Homo sapiens). To be noted: at 1 µM.
In assay [16] the target is Serine/threonine-protein kinase Nek6 (Homo sapiens) (UniProt Q9HC98). To be noted: at 0.1 µM.
For assay [17] the target is unchanged. Particulars: at 1 µM.
Assay [18] has as its target Serine/threonine-protein kinase Nek7 (Homo sapiens) (UniProt Q8TDX7). To be noted: at 0.1 µM.
For assay [19] the target is unchanged. Particulars: at 1 µM.
For assay [20], the target named is T7, Serine/threonine-protein kinase Nek9 (Homo sapiens) (UniProt Q8TD19).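 Further: reported value is the mean percent inhibition of NEK9.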
T7 sequence (whole entry): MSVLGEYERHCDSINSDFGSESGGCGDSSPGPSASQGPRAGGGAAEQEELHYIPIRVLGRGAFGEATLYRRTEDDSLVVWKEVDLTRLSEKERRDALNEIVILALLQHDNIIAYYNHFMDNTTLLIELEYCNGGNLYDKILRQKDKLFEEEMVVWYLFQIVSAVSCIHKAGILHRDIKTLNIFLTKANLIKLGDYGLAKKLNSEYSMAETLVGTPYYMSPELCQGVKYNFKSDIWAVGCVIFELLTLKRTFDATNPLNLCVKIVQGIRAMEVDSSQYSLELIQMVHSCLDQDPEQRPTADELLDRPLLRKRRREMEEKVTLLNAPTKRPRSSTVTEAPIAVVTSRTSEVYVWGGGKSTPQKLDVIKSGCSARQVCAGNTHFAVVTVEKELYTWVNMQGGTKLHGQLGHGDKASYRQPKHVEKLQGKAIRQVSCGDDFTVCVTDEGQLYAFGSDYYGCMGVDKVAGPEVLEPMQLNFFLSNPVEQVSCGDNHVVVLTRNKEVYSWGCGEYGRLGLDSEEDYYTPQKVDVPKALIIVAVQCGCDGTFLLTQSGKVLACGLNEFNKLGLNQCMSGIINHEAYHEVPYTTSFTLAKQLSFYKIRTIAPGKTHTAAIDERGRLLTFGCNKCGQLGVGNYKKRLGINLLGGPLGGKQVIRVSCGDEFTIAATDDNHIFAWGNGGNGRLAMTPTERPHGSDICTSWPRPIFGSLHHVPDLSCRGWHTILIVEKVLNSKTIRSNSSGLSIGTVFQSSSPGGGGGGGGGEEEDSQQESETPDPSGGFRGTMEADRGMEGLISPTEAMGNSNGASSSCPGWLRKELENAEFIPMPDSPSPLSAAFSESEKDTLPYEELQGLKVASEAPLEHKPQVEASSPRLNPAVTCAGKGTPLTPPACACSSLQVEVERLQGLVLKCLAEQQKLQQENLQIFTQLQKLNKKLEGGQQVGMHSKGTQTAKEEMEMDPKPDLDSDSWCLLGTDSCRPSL
Particulars: at 0.1 µM.

SMILES strings stand for the structures. Several values for one entry are separate records, joined by “and”; a condition that tells them apart may be missing. Identical values can stand only once.

The inhibition is the change of the read-out against control, counted positive when it falls.

Serine/threonine-protein kinase Nek6 (Homo sapiens), sequence (Q9HC98 whole entry): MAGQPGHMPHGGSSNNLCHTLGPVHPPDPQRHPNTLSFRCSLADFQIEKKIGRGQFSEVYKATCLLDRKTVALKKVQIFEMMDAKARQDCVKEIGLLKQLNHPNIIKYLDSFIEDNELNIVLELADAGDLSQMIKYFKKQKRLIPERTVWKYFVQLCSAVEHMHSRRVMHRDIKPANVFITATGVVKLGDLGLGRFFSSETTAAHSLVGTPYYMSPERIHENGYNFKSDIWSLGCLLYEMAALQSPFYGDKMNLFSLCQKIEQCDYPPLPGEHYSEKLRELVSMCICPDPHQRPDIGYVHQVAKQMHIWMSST
Serine/threonine-protein kinase Nek7 (Homo sapiens), sequence (Q8TDX7 whole entry, looked up): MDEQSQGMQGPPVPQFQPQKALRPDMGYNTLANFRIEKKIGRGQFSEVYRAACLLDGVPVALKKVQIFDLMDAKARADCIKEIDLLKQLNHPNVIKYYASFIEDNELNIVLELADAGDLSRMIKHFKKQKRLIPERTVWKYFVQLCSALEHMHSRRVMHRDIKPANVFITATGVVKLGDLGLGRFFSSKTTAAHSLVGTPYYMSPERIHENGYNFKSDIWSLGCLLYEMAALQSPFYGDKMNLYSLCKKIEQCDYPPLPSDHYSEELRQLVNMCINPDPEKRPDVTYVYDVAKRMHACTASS
Casein kinase II subunit alpha (Homo sapiens), sequence (P68400 whole entry, looked up): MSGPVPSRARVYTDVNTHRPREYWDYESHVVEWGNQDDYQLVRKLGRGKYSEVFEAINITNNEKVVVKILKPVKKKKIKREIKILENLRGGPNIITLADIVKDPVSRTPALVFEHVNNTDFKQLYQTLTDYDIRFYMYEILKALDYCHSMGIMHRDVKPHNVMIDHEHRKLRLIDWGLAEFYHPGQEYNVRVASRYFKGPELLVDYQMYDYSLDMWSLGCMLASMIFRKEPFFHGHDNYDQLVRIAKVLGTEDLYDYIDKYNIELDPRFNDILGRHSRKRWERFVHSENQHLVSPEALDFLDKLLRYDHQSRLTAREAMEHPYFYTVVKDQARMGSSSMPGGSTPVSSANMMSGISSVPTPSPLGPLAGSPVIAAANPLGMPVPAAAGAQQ
Sphingosine kinase 1 (Homo sapiens), sequence (Q9NYA1 whole entry): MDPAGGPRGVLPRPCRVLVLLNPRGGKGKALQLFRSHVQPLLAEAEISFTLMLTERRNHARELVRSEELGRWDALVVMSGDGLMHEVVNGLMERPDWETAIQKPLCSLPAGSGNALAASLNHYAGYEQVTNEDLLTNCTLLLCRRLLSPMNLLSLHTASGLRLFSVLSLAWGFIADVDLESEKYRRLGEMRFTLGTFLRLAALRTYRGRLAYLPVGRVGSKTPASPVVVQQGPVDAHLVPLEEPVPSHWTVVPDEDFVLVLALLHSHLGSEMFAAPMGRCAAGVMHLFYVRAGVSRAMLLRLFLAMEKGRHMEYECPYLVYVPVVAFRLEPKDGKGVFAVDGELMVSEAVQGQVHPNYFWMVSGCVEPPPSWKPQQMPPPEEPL

In the case of `Nc1nonc1-c1nc2cnccc2n1C1CC1`, the inhibition in assay [1] is -2.58% and -3.16%; in [2], 0.27% and 0.67%; in assay [3] it was 0.49% and 1.53%; in assay [4], 1.54% and 1.55%; in assay [5], 1.9% and 1.11%; in assay [6], 6.14% and 3.82%. Also, the inhibition in assay [7] was 1.6% and 3.39%; in assay [8], 4.31% and 2.15%; in assay [9], 1.3% and 3.29%; in assay [10] it was 3.18% and 3.84%; in assay [11] it was 11.3% and 10.2%; in [12] it was 1.72% and 1.48%. The inhibition is 6.39% and 2.72% in assay [13]; 5.51% and 2.84% in assay [14]; 4.67% and 4.04% in assay [15]; 3.25% and -0.01% in assay [16]; -0.06% and 2.15% in [17]; 3.77% and 4.5% in assay [18]. For the same compound, the inhibition in assay [19] was 2.89% and 3.28%; in [20], 8.67% and 3.36%.
